Compound activity deposited in PubChem by National Center for Advancing Translational Sciences (NCATS).
Lassa entry inh = blocks Lassa virus binding to or entry into cells. Potency, µM (highest dose often 37.9 µM), inactives show top-dose activity change, negative = inhibition, hits mostly inhibitors. 300,000 compounds, 1.2% hits. Lassa virus pseudotype entry inhibition, cell reporter; calls by dose curve; tested in HEK293 cells; further: potency means the concentration at half of the fitted maximal effect; nearly all actives have a fitted effect of over 50% in size
HCMV antiviral = inhibitors of human cytomegalovirus; HFF cells, HCMV-luciferase reporter, 72 h; hits give low values; activity change, negative = inhibition, % at 57.5 µM; 410,000 compounds, 4.5% hits; AID 1259415; in the data active means activity change below about -60%; inconclusive means no clear call, values can overlap the other calls; inactive means above about -39%
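Human foreskin fibroblasts infected with luciferase-reporter HCMV at MOI 1 PFU/cell, compounds at two doses. Luciferase measured 72 h post infection; normalized to buffer-only basal and Salinomycin (10uM) controls.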
Vaccinia Venus = vaccinia inhibition (Venus reporter); Potency, µM (highest dose often 36.5 µM), for inactives: top-dose activity change, negative = inhibition, most hits filed as inhibitors; 330,000 compounds, 0.46% hits; Vaccinia virus Venus reporter expression, fluorescence; AID 720580; calls by dose curve; tested in A549 cells; further: potency means the concentration at half of the fitted maximal effect; nearly all actives have a fitted effect of over 30% in size
Vaccinia mCherry = vaccinia inhibition (mCherry reporter) | Potency, µM (titrated, usually from 36.5 µM), for inactives: top-dose activity change, negative = inhibition, most hits filed as inhibitors | Vaccinia virus mCherry reporter infection, fluorescence | 310,000 compounds, 0.63% hits | AID 720579; calls by dose curve; tested in A549 cells; further: potency means the concentration at half of the fitted maximal effect; nearly all actives have a fitted effect of over 35% in size
FMDV inh = foot and mouth disease virus antiviral activity; FMDV antiviral cell-based qHTS; Potency, µM (doses to about 57.9 µM), for the others: at the highest dose activity change, negative = inhibition, actives largely listed as inhibitors; 410,000 compounds, 1.2% hits; calls by dose curve; tested in HEK293T cells; further: read-out not given here; potency means the concentration at half of the fitted maximal effect; nearly all actives have a fitted effect of over 45% in size
MARV entry inh = Marburg virus entry inhibition; Potency, µM (series often up to 37.8 µM), for inactives: at the highest dose activity change, negative = inhibition, hits mostly inhibitors; 300,000 compounds, 1.8% hits; Marburg virus pseudotyped entry inhibition, cell reporter; calls by dose curve; tested in HEK293 cells; further: potency means the concentration at half of the fitted maximal effect
An asterisk follows results filed as active; i = inactive; u = inconclusive; x = not tested or not shown; ! = a repeat was not active; [ ] = dose if it differs, or a comment. This is a sample that favours compounds with a hit; in the whole collection about 6.5% have one here. On the % scale 0 is the no-effect control and ±100 the full control effect.

SMILES	Lassa entry inh	HCMV antiviral	Vaccinia Venus	Vaccinia mCherry	FMDV inh	MARV entry inh
COC(=O)[C@H](CC(C)C)N(Cc1ccc(Br)cc1)S(=O)(=O)CCl	7%[46.1 µM]	x	x	x	x	x
Cc1sc(N)nc1-c1cccc([N+](=O)[O-])c1	x	x	-14%	-3%	x	x
O=C1c2[nH]nc(-c3ccccc3O)c2C(c2ccc(F)cc2)N1Cc1ccco1 (centres undefined)	8.2µM*	-35	x	x	u	u
CCn1c(C(=O)Nc2cc(C)cc(C)c2)cc2sc(Cl)cc21	x	-18	-8%	-12%	1%	28%[46.1 µM]
Cc1ccc(-c2ccc(/C=N\NC(=O)c3cc4c(ccc5ccccc54)o3)o2)cc1[N+](=O)[O-]	u	-95*	9%	x	-15%	-8%
CCN(c1ccccc1)S(=O)(=O)c1ccc(Cl)c(NC(=O)CSc2n[nH]c(N)n2)c1	-10%	-67*	-22%	-8%	-29%	-15%
Cc1ccccc1CNC(=O)c1ccc2sc([C@H]3C[C@H](O)[C@@H](CO)O3)nc2c1	x	68	-2%	6%	15%	x
CN=C1S/C(=C\c2ccc(N3CCCC3)c(F)c2)C(=O)N1C	16%[46.1 µM]	35	-7%	u	9%	5%[46.1 µM]
C=CCn1c(SCC(=O)N2CCCC2)nc2c([nH]c3ccccc32)c1=O	x	43	x	x	3%	x
COc1ccccc1OCCCn1cc(C(=O)c2ccco2)c2ccccc21	u	166	x	x	-12%	-8%
COc1ccc(/C=N/NC(=O)CCOc2ccccc2C)cc1OC	-8%	-79*	-10%	-17%	-10%	u
Cc1c(NC(=O)c2ccc(Br)o2)cccc1-c1nc2ccccc2o1	-2%[46.1 µM]	-22	13%	-6%	-10%	x
CCN1C(=NCc2ccccc2)NC(c2cccc(C(F)(F)F)c2)C(C(=O)OC)=C1C (centres undefined)	x	x	x	x	x	-22%[14.2 µM]
COc1cc(NC(=O)CSc2ncccc2C(=O)OC(C)C)cc(OC)c1	1%[46.1 µM]	-108*!	-15%	-17%	-25%	-26%
COc1ccc(CN2C[C@H](COCc3ccccc3)Oc3cccc(Oc4ccc(C(C)C)cc4)c3S2(=O)=O)cc1	x	0	x	x	x	x
O=Nc1c(-c2c(O)[nH]c3cc(Br)ccc23)[nH]c2ccccc12	u	-68*	-8%	u	1%	u
CCc1ccc(OCCCCn2c(CCNC(=O)C3CCCCC3)nc3ccccc32)cc1	x	x	u	-20%	x	x
CN(CC(=O)Nc1ccc(F)cc1)C(=O)c1ccncc1	14%[46.1 µM]	-72*	-8%	-16%	12%	-1%[46.1 µM]
Cc1noc(C)c1COc1ccccc1C(=O)N1CCN(S(=O)(=O)c2ccc(C(C)C)cc2)CC1	x	-75*	-13%	-12%	u	x
O=C(Nc1cccc(S(=O)(=O)N2CCOCC2)c1)c1cn(-c2ccccc2)nc1-c1ccccc1	u	-64*	-14%	i	26%	u
O=C1CCC[C@H]2[C@@H](Cc3ccccc3)[C@@H](NS(=O)(=O)c3ccc(F)cc3)CC[C@]23CCCN13	x	-28	x	x	x	x
COc1cc(N(C)C)ccc1/C=C1\C=Cc2ccccc21	x	x	-18%	21%	x	x
Cc1ccc(CNc2ncnc3sc(C(=O)N4CCC(N5CCCC(O)C5)CC4)c(C)c23)o1 (centres undefined)	x	x	-8%	-15%	-2%	x
CC(=O)c1ccc(C(=O)N2CCCC(c3nc(SCc4ccccn4)ncc3C)C2)cc1 (centres undefined)	x	x	-20%	-29%	u	x
Cn1c(-c2cccc(F)c2)cc2cnc(Nc3cccnc3)cc21	x	7	x	x	x	x
SMILES	Lassa entry inh	HCMV antiviral	Vaccinia Venus	Vaccinia mCherry	FMDV inh	MARV entry inh
COC(=O)c1sccc1NC(=O)c1cccc(F)c1	-17%[46.1 µM]	23	-5%	-12%	0%	5%[46.1 µM]
COc1cccc(S(=O)(=O)NCc2ccc(C(=O)Nc3ccc(Cl)c(Cl)c3)cc2)c1	-15%	u	u	x	u	u
Nc1nc(SCc2ccccc2)c2[nH]cnc2n1	x	52	-29%	u	-3%	x
Ic1ccccc1CNC1C2CCN(CC2)C1C(c1ccccc1)c1ccccc1 (centres undefined)	6.5µM*	x	x	x	x	4.6µM*
CC1(C(=O)Nc2ccc3[nH]ncc3c2)CCN1C(=O)Cc1ccc(-c2ccccc2)cc1 (centres undefined)	x	u	-24%	-21%	40µM*	x
COc1ccccc1CN1CCC(CNS(=O)(=O)c2cc(-c3onc(C)c3C)ccc2OC)CC1	-1%[46.1 µM]	21	-26%	u	11%	x
CCCCn1c(N)c(N(CCOC)C(=O)c2ccc(N3CCCC3=O)cc2)c(=O)[nH]c1=O	x	-101*	x	x	-23%	x
CS(=O)(=O)c1ccc(Cl)c(NC(=O)CSc2n[nH]c(N)n2)c1	-10%	-37	-2%	-10%	-18%	-2%
CCC1CN(C(=O)Nc2cc(C)ccc2OC)c2cc(Cl)ccc2O1 (centres undefined)	0%[46.1 µM]	-61*	-4%	5%	-20%	x
Cc1cc(C)c(C(=O)N2CCCC(N3CCN(c4ccc(F)cc4)CC3)C2)o1 (centres undefined)	u	-69*	-14%	-13%	u	u
O=C(NCc1ccccc1F)c1ccc2c(c1)OCO2	19%	23	x	x	35%	15%
COc1cc2c(C(=O)NCc3ccc4c(c3)OCO4)cn(C)c(=O)c2cc1OC	0%	16	-8%	i	-2%	2%
Cc1cccc(NC(=O)c2nc[nH]c2C(=O)Nc2ccccc2[N+](=O)[O-])c1	-25%	-37	-18%	u	4%	23%
CCOC(=O)c1ccc(NC(=S)N(CCCN2CCCCC2)Cc2ccco2)cc1	-17%	u	-15%	-15%	-2%	13µM*
Brc1ccc(-c2ccc(/C=N/Nc3nc(N4CCOCC4)nc(N4CCOCC4)n3)o2)cc1	-12%[46.1 µM]	u	-4%	i	u	4µM*
COc1ccccc1/C=C/C=N/Nc1cccc(C(=O)O)c1	5µM*	116	-24%	u	-32%	u
Clc1cccc(Cl)c1Cn1cnc2c(N3CCCCCC3)ncnc21	7.3µM*	-81*	-13%	i	x	4.6µM*
O=C(NC(Cc1c[nH]c2ccccc12)C(=O)Nc1ccc(F)cc1)c1cccs1 (centres undefined)	1.4µM*	u	13%	u	-17%	u
Cc1[nH]c2ccccc2c1SCC(=O)NC1CCCCC1	x	-64*	-10%	-2%	14%	x
COc1ccc(NC(=O)c2ccc(CN(c3cc(Cl)ccc3C)S(=O)(=O)c3ccccc3)cc2)cc1OC	-18%	-18	x	x	-12%	4.1µM*
O=C(CSc1ccccc1)N1CCCC(N2CCN(c3ccc(F)cc3)CC2)C1 (centres undefined)	-29%[46.1 µM]	-70*	-28%	-25%	-17%	u
CCOC(=O)c1c(NC(C)=O)c2c3c(sc2n1Cc1cccc(Cl)c1)CCCC3	x	-84*	-15%	-10%	-4%	u
C=CC[C@@H]1C=CC(O/N=C(\C)CCC(=O)OC[C@H]2O[C@H](C#Cc3ccccc3)C=C[C@@H]2Oc2ccc(C)cc2)[C@@H](CO)O1 (some centres undefined)	x	x	x	x	x	29%[14.2 µM]
CN1CCN(c2oc(-c3ccc(OCc4ccc(Cl)cc4)cc3)nc2C#N)CC1	x	x	-14%	-14%	x	x
Cc1cc(C)n2nc(C(=O)OCC(=O)NNC(=O)c3ccccc3)nc2n1	x	-61*	x	x	-12%	x
